SNCA expr inh = SNCA gene expression inhibition | HEK-293 SNCA-luciferase knock-in, luminescence, 24 h | Potency, µM (series often up to 57.2 µM), for the others: at the top dose activity change, negative = inhibition, actives largely listed as inhibitors | actives 0.17% (n = 140,000);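 further: plate controls were DMSO cells for no effect and cell-free wells for full effect; nearly all actives have a fitted effect of over 45% in size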
Luciferase inh = Photinus pyralis luciferase inhibition; P08659; purified P. pyralis luciferase, luminescence, biochemical; Potency, µM (titrated, usually from 115 µM), usual class: inhibitors; actives 2.5% (n = 76,000); further: nearly all actives have a fitted effect of over 65% in size
Target sequence (P08659 whole entry, looked up): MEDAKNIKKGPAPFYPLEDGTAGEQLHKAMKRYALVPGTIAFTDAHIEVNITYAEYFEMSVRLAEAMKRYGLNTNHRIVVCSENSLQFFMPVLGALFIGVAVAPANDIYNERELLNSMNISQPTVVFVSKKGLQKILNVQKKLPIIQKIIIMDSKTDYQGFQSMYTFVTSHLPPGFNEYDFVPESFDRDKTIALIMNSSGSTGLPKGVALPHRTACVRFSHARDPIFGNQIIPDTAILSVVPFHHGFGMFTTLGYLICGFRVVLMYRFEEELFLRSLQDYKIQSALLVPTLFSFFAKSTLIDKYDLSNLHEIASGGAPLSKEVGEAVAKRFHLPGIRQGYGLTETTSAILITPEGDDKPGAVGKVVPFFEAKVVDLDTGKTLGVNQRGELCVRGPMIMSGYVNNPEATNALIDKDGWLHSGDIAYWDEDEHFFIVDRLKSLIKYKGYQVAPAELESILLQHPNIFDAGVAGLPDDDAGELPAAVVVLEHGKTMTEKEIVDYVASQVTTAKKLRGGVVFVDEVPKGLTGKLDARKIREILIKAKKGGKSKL
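Cell-free enzyme assay, 10nM P. pyralis luciferase, luciferin and ATP each at 10uM. Inhibition profiled over a 6-point titration, read as luminescence.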
NPR1 antag = blocks ANP-stimulated signaling of human Npr1 receptor | P16066 | HEK293 hNpr1 GloSensor cGMP, ANP-stimulated luminescence | Potency, µM (doses to about 46.3 µM), for the others: top-dose activity change, negative = inhibition, usual class: inhibitors | actives 1.6% (n = 76,000); calls by dose curve; further: nearly all actives have a fitted effect of over 60% in size
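HEK293 cells stably expressing human Npr1 and cGMP GloSensor pGS-40F, loaded 2 h with 2% GloSensor reagent, given compound 30 min at room temperature. Luminescence read before and 20 min after 0.1 nM hNppA.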
HEK cytotox = HEK 293 cell cytotoxicity | HEK 293 viability, ATP luminescence (CellTiter-Glo), 48-72 h | AID 1345083 | actives 6.6% (n = 94,000) | Potency, µM (highest dose often 115 µM), inactives show top-dose activity change, negative = cytotoxicity, hits mostly inhibitors; further: nearly all actives have a fitted effect of over 60% in size
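Cytotoxicity was scored by loss of ATP-coupled luminescence (CellTiter-Glo) in HEK 293 cells. Compound treatment ran 48 or 72 hr at 37 degree Celsius, 5% CO2, 95% humidity.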
HEK293 viab = counter-screen for SNCA expression inhibitors: cell viability; actives 0.12% (n = 150,000); Potency, µM (doses to about 57.1 µM), for inactives: top-dose activity change, negative = cytotoxicity, most hits filed as cytotoxic; AID 1671193; HEK-293-SNCA-luc viability, GF-AFC fluorescence, 24 h;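 further: 0% = DMSO-treated cells and -100% = medium-only wells without cells; nearly all actives have a fitted effect of over 30% in size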
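HEK-293-SNCA-luc cells (1500/well) plated 24 h, then exposed 24 h to a dilution series; GF-AFC added 30 min at 37C, fluorescence 405/540 nm; normalised to medium-only and DMSO wells, Hill fit.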
3T3 cytotox = cytotoxic compounds in NIH 3T3 cells. NIH 3T3 viability, CellTiter-Glo ATP luminescence, 48-72 h. Potency, µM (series often up to 96.7 µM), inactives show at the top dose activity change, negative = cytotoxicity, usual class: inhibitors. actives 4.3% (n = 94,000). AID 1345082; further: nearly all actives have a fitted effect of over 55% in size
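First NIH 3T3 cells are plated at 400 cells/well; next compound is pinned in; then plates incubate 48 or 72 hr at 37 °C; finally CellTiter-Glo is added and luminescence read after 10 min.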
An asterisk follows results filed as active; i = inactive; ? = inconclusive; . = not tested or not shown; ! = a repeat was not active; [ ] = another dose, or the depositor's remark. Hits are enriched below; roughly 7.4% of the tested compounds scored in any of these assays. Unless noted, the call rests on the fitted dose curve; in most records, active means well fitted curve in the direction sought with a large enough effect; inconclusive means small, poorly fitted or top-dose-only effect, or another doubt; inactive means no such curve, though single readings can be large; an effect the other way counts as inactive or inconclusive. Unless noted, on the % scale 0 is the no-effect control and ±100 the full control effect; potency means the concentration at half of the fitted maximal effect.

SMILES | SNCA expr inh | Luciferase inh | NPR1 antag | HEK cytotox | HEK293 viab | 3T3 cytotox
COCC(=O)N1CCC(C(=O)N2CCC3(CC2)CC(=O)Nc2ccccc2O3)CC1 | 9.0% | . | . | i | 3.8% | 0.5%
O=C(O)Cn1ccc2cc(OCC3CCN(C(=O)CCC(F)(F)F)CC3)cnc21 | -19.6%[87.6 µM] | i | -8.5%[70.6 µM] | -11.3%[172 µM] | -4.5%[87.6 µM] | 89.1µM*
CC(C)n1cnnc1CC1CCN(S(=O)(=O)c2ccc3c(c2)CCC3)C1 (stereo unspecified) | 30.6% | . | . | -12.3% | -1.6% | -22.3%
CC(=O)Nc1ccc(CN(C)Cc2ccc(-c3ccccc3)cc2)cc1 | 42.8%[87.6 µM] | i | -10.1%[70.6 µM] | 79.4µM* | 1.4%[87.6 µM] | ?
O=C(Nc1ccc([C@@H](O)[C@H]2COCC(=O)N2Cc2ccc(F)cc2)cc1)c1ccccc1 | ? | i | -7.0%[70.6 µM] | 100µM* | -24.3%[87.6 µM] | ?
COCCOC1CN(C2CCN(S(=O)(=O)c3cccc(F)c3)CC2)C12CCCCC2 (stereo unspecified) | -13.3% | . | . | ? | -1.6% | ?
O=C(NCc1ccc(F)cc1)c1nc2sccn2c1-c1ccccc1 | 0.9% | . | . | -7.4% | 5.9% | -24.3%
O=C(Cn1nc2c(cc1=O)CCCC2)Nc1nc2ccccc2s1 | 1.6% | i | -0.1% | ? | -10.7% | -24.8%
Cc1ccc(OCC(=O)N2CCC(CC(=O)N(C)Cc3ccccc3)C2)cc1 (stereo unspecified) | -10.6% | . | . | ? | -10.8% | ?
NCc1cccc(-c2cc(C(F)(F)F)ccc2Cl)c1 | -4.3% | . | . | 70.8µM* | -13.9% | ?
COc1ccc(C2CC(c3ccccc3)=NN2c2ccc(S(N)(=O)=O)cc2)cc1 (stereo unspecified) | 13.6µM* | . | . | . | 4.8% | .
CN1CCC2(C1)CN(Cc1ccccc1)c1ccc(C(=O)NCc3cccs3)cc12 (stereo unspecified) | 15.0%[87.6 µM] | i | 0.0%[70.6 µM] | 44.7µM* | 6.4%[87.6 µM] | 28.2µM*
O=C(C1CCCN1C(=O)Nc1ccccc1)N1CCC(N2Cc3ccccc3C2=O)CC1 (stereo unspecified) | 5.1% | . | . | -6.2% | -28.6% | -17.3%
CCNC(=O)OC1CCN(C(=O)NC2CCCC2)CC(=O)N(C)c2ccccc21 (stereo unspecified) | . | . | . | i | . | ?
C[S+](=O)([O-])Nc1cccc(-c2cc3c(ccn3Cc3ccncc3)c(N3CCOCC3)n2)c1 | -7.0% | i | -5.6% | -22.3% | 1.3% | ?
COc1ccc(OC)c(NC(=O)C2CCN(c3cnc4nccnc4c3)CC2)c1 | 24.3% | i | -2.6% | 39.8µM* | 3.2% | ?
Cn1ccnc1C(=O)N1CCC(N2C(=O)C3(CCCCC3)C2c2ccccc2)CC1 (stereo unspecified) | -5.4% | . | . | -5.2% | 11.9% | -6.3%
Cc1cccc(-c2noc([C@@H]3Cc4nc[nH]c4CN3)n2)c1 | ? | 50.1µM* | -1.6%[70.6 µM] | -4.0%[230 µM] | 1.8%[87.6 µM] | -26.7%[230 µM]
CC(C)c1nc2c(c(-c3ccc(Cl)cc3)n1)CCN(Cc1ccsc1)CC2 | ? | . | . | 44.7µM* | 0.2% | ?
COc1ccc(N2Cc3c(NCC4CCCCCC4)ncnc3N(C)CC2=O)cc1 | 3.7% | i | -2.0% | 79.4µM* | -20.3% | ?
c1ccc(OCCNc2nc(-c3cccnc3)nc3c2CCNCC3)cc1 | 195.9% | i | ? | ? | -13.4% | 31.6µM*
Cn1ncc2c(C(=O)NCc3ccc(F)cc3)cc(C(C)(C)C)nc21 | -11.2%[87.6 µM] | . | . | 100µM*! | 3.8%[12.5 µM] | ?
Cc1nc(CN2CC3(CCN(C)C3)c3cc(C(=O)Nc4ccc(F)cc4)ccc32)cs1 (stereo unspecified) | 47.8%[87.6 µM] | ? | -4.4%[70.6 µM] | ? | 0.7%[87.6 µM] | ?
CC1=C[C@@H](CNC(=O)CN(C)C)[C@H](C(C)C)C[C@H]1Cc1nc2ccccc2[nH]1 | -24.5%[87.6 µM] | i | 2.2%[70.6 µM] | ? | ? | 100µM*
